Results from PubChem BioAssay (Tox21).
Where “and” joins values, the source holds several entries; their conditions need not be identical. Equal entries are not always repeated. Inconclusive results are not listed. Calls of active or inactive are those of the source. Calls come from the whole dose curve; as a rule, active = well fitted inhibition curve with a large enough effect in the repeat runs; inconclusive = weak or mixed curves; inactive = no such curve, though single readings can be large or run the other way.

Target: Estrogen receptor (Homo sapiens) (UniProt P03372)
Sequence (P03372 whole entry, looked up): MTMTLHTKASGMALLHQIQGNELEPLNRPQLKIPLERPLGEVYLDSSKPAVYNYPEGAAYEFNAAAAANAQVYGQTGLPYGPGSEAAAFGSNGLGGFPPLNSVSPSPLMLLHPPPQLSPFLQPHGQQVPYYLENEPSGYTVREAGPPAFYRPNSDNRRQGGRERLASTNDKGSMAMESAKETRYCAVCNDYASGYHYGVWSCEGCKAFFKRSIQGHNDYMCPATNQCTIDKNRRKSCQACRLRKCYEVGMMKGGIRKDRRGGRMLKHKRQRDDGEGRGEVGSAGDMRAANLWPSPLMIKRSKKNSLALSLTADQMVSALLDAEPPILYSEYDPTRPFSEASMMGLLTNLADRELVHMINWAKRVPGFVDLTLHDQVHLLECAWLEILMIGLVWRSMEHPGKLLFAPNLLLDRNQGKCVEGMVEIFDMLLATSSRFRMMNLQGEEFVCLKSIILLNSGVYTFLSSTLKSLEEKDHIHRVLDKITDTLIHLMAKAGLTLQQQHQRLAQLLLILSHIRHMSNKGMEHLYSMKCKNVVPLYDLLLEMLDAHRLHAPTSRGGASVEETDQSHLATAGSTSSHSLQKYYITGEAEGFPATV
Experiment: qHTS assay to identify small molecule antagonists of the estrogen receptor alpha (ER-alpha) signaling pathway using the BG1 cell line in the presence of 0.1 nM 17-beta-estradiol (AID 1259244); note: nearly all actives have a fitted effect of over 50% in size
Conditions: VM7Luc4E2 (BG1) ERE-luciferase, antagonist mode, 0.1 nM E2, 22 h; series mostly up to 92.4 µM; activity change, negative = inhibition: at the top concentration
Description: National Center for Advancing Translational Sciences [NCATS]
NIH Chemical Genomics Center [NCGC]
U.S. Environmental Protection Agency [EPA]
National Institutes of Environmental Health Sciences [NIEHS]
National Toxicology Program [NTP]
U.S. Food and Drug Administration [FDA]
Estrogen receptor (ER), a member of the nuclear hormone receptor plays an important role in development, metabolic homeostasis and reproduction. Two subtypes of ER, ER-alpha and ER-beta, have similar expression patterns with some uniqueness in both types. Endocrine disrupting chemicals (EDCs) and their interactions with steroid hormone receptors like ER causes disruption of normal endocrine function. Therefore, it is important to understand the effect of environmental chemicals in ER signaling pathway. For identifying ER antagonists, VM7Luc4E2 cell line was used to screen against Tox21 compound libraries.
VM7Luc4E2 cell line (provided by Denison MS, University of California) endogenously express full-length ER-alpha and is stably transfected with a plasmid containing four estrogen responsive elements (ERE) upstream of a luciferase reporter gene. The current screening for identification of ER-alpha inhibitors against Tox21 compound libraries used lower concentration (0.1 nM) of 17beta-Estradiol as a stimulator.
Tox21 Assay Protocol Summary:
VM7Luc4E2 cells were cultured in phenol red free assay medium containing 10% charcoal stripped FBS for 5 days prior to the assay. The cells were dispensed at 4,000 cells/well in 4 uL of assay medium into white wall/solid-bottom 1536-well plates (Corning Life Sciences, Corning, NY) using a Multidrop Combi (ThermoFisher Scientific, Waltham, MA) dispenser. After the assay plates were incubated at 37C and 5% CO2 for 24 hr, 23 nL of compounds dissolved in DMSO, positive controls or DMSO only was transferred to the assay plates by a Pintool station (Kalypsys, San Diego, CA). The transfer of compounds was followed by the addition of 1 uL of 0.1 nM (final concentration) agonist (17beta-Estradiol)/assay medium using a Flying Reagent Dispenser (FRD, Aurora Discovery, San Diego, CA). The plates were incubated at 37C and 5% CO2 for 22 hr. For luciferase reporter gene assay, 4 uL of ONE-Glo reagent (Promega Corporation, Madison, WI) was added to each well using the FRD and after 30 min incubation at room temperature luminescence intensity was measured using ViewLux plate reader (PerkinElmer, Shelton, CT).
% is set by controls: 0 for no effect and ±100 for the full control effect; potency is the fitted concentration of half-maximal effect.

Structure (SMILES)	activity change, negative = inhibition	Potency
CCOP(=S)(OCC)SCCl	6.82% (inactive)	
COc1ccc(CN2CCNCC2)c(OC)c1OC	8.39% [at 42.5 µM] (inactive)	
CN(C)C1CCCCC1	6.35% (inactive)	
CCOC1Oc2ccc(OS(C)(=O)=O)cc2C1(C)C (stereo not given)		54 µM (active)
CC(C)(N)Cc1ccc(Cl)cc1	5.14% [at 42.5 µM] (inactive)	
COC(=O)c1ccccc1CS(=O)(=O)NC(=O)Nc1nc(OC)cc(OC)n1	11.2% (inactive)	
CCCCOC(C)=O	16.8% (inactive)	
Clc1ccc(C(Cl)(Cl)Cl)cn1	-14.8% (inactive)	
COc1cc(CCN)cc(OC)c1OC	-2.61% (inactive)	
CCOc1cc(OP(=S)(OC)OC)nc(CC)n1	5.54% (inactive)	
CN(CCO)CCO	4.72% (inactive)	
C/C=C/CC#N	3.51% (inactive)	
CC(C)(N)Cc1ccccc1Cl	-6.44% [at 42.5 µM] (inactive)	
O=C(Cl)c1ccccc1	2.45% (inactive)	
O=P(O)(O)CN(CP(=O)(O)O)CP(=O)(O)O		inactive
CC[C@H](N)c1ccccc1	3.22% (inactive)	
CCCN1CCC[C@@H]2Cc3nc(N)ncc3C[C@H]21	9.64% [at 42.5 µM] (inactive)	
Cc1cc(OC(=O)N(C)C)nn1C(=O)N(C)C	33.4% (inactive)	
O=C1CC(=O)NC(=O)N1	-13.4% (inactive)	
CCC1(c2ccccc2)CCC(=O)NC1=O (stereo not given)	-17.4% [at 42.5 µM] (inactive)	

Structure (SMILES)	activity change, negative = inhibition	Potency
CCOC(=O)c1ncn2c1CN(C)C(=O)c1c(I)cccc1-2	2.91% [at 42.5 µM] (inactive)	
NC(=O)CS(=O)C(c1ccccc1)c1ccccc1 (stereo not given)	5.59% [at 42.5 µM] (inactive)	
CCN[C@H](C)Cc1cccc(C(F)(F)F)c1	-1.84% (inactive)	
CC#Cc1cc(C)nc(Nc2ccccc2)n1	40.6% (inactive)	
CC(C)(C)c1cc(O)ccc1O	-10.2% (inactive)	
COc1cccc([C@@]2(O)CCCC[C@@H]2CN(C)C)c1	6.69% [at 42.5 µM] (inactive)	
ClC1=C(Cl)C2(Cl)C(CBr)CC1(Cl)C2(Cl)Cl (stereo not given)		inactive
C/C(=N\NC(=O)Nc1cc(F)cc(F)c1)c1ncccc1C(=O)O		inactive
O=C(Cl)CCl	-7.27% (inactive)	
N#CN=C1SCCN1Cc1ccc(Cl)nc1	3.48% (inactive)	
C[C@H](CN1CCOCC1)C(C(=O)N1CCCC1)(c1ccccc1)c1ccccc1	-20.5% (inactive)	
CNC(=O)Oc1ccccc1C(C)C	-0.257% (inactive)	
C[C@H]1CCCC(=O)CCC/C=C/c2cc(O)cc(O)c2C(=O)O1		23.4 µM (active) and 25.2 µM (active)
CC(=O)CN(CC(C)=O)N=O	13.7% (inactive)	
O=C/C=C/c1ccco1	0.869% (inactive)	
C=C(Cl)CCl	0% (inactive)	
CN(C)CCc1c[nH]c2cccc(OP(=O)(O)O)c12	-3.35% (inactive)	
CCCCCCCCSC(=O)Oc1cc(Cl)nnc1-c1ccccc1	0.384% (inactive)	
BrCc1ccc(Br)cc1	-0.767% (inactive)	
CCOC(=O)C(Cl)Cc1cc(-n2nc(C)n(C(F)F)c2=O)c(F)cc1Cl (stereo not given)	-7.42% (inactive)	
